# Measured values published in PubChem BioAssay AID504467 (National Center for Advancing Translational Sciences (NCATS), 2011).
# Among all 330,000 compounds or so, about 7,700 (2.3%) were called active. Roughly 26% stayed inconclusive and do not appear here. The sample holds actives, similar compounds and a random draw of the others, so the mix is not that of the screen. Calls follow the shape of the dose curve; as a rule, active = well fitted inhibition curve with a large enough effect; inconclusive = small, poorly fitted or top-dose-only effect, or effect the other way; inactive = flat fitted curve, though single readings scatter.
# Assay: qHTS screen for small molecules that inhibit ELG1-dependent DNA repair in human embryonic kidney (HEK293T) cells expressing luciferase-tagged ELG1; also: nearly all actives have a fitted effect of over 55% in size
# Settings: HEK293T ELG1-luciferase reporter, luminescence, 16 h, DNA damage induced by 5-fluorouridine; series mostly up to 46.1 µM; activity change, negative = inhibition: at the top concentration
# Summary of the method: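 Cells (2,000 per well) received 5-fluorouridine plus test compound or DMSO and were incubated 16 hr at 37 °C, 5% CO2. Luciferase activity was read by luminescence 30 min after ONE-Glo addition; signal suppression marked inhibition of damage-induced ELG1 function.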
# % is scaled to controls: 0 for no effect and ±100 for the full control effect; potency is read from the fitted curve at half-maximal effect.
Structure (SMILES),"activity change, negative = inhibition",Potency
c1coc(CNc2ncnc3ccccc23)c1,9.04% (inactive),–
CCCNC(=O)CCc1c(C)nc2c(c(C)nn2-c2ccc(C)cc2)c1C,-24% (inactive),–
CCOc1ccc(C(=O)Nc2ccc(S(=O)(=O)NCC3CCCO3)cc2)cc1OCC (configuration not stated),-11.3% (inactive),–
CCNC(=O)NC(=O)C(C)OC(=O)c1cc(S(=O)(=O)N2CCCCCC2)ccc1OC (configuration not stated),–,23.1 µM (active)
CCOC(=O)N1CCN(Cc2nnc(-c3ccccc3Cl)o2)CC1,8.04% (inactive),–
CCOC(=O)c1c(-c2ccccc2)csc1NC(=S)NC(=O)c1ccccc1,-14% (inactive),–
COc1ccc(CN(C)C(=O)Cc2c[nH]c3ccccc23)c(OC)c1OC,-12.6% (inactive),–
COc1ccccc1C(CNC(=O)c1cccc(NS(=O)(=O)c2ccc(Br)cc2)c1)N(C)C (configuration not stated),-5.67% (inactive),–
Cc1cc(OCC(=O)NCC(O)c2ccccc2)c2c(C)c(C)c(=O)oc2c1 (configuration not stated),3.77% (inactive),–
CC(CCc1ccccc1)NC(=O)c1cnc(Cl)c(Cl)c1 (configuration not stated),-6.26% (inactive),–
CN(C(=O)CN1C(=O)/C(=C/c2ccc(Cl)cc2)SC1=S)C1CCS(=O)(=O)C1 (configuration not stated),5.67% (inactive),–
O=C(CSCc1ccc(Cl)cc1)N1CCN(Cc2ccc3c(c2)OCO3)CC1,–,20.6 µM (active)
Cc1cccc(NC(=O)c2cccc(S(=O)(=O)N3CCCC3)c2)n1,-4.45% (inactive),–
CC1CCCC(NC(=O)c2cc(S(=O)(=O)N3CCCCC3)ccc2Cl)C1C (configuration not stated),9.38% (inactive),–
COc1ccc2c(c1)C(NS(=O)(=O)OCC(Cl)(Cl)Cl)CCC2 (configuration not stated),28.9% (inactive),–
Cc1cc(NC(=O)CSc2nnc(-c3ccco3)n2N)no1,14.5% (inactive),–
Cc1ccccc1N1CCN(C2CCCN(C(=O)c3cn4c(C)cccc4n3)C2)CC1 (configuration not stated),–,16.4 µM (active)
Cc1ccc(CSCC(=O)N(C)CC(=O)Nc2ccc(C)cc2)cc1,-21.2% (inactive),–
CC1(C)Oc2ccc3ccc(=O)oc3c2/C(=N/O)C1=O,1.95% (inactive),–
Cc1cc(-n2nc(C)cc2C)n2nc(C)c(-c3ccccc3)c2n1,-15.9% (inactive),–
COc1cc(OC)cc(-c2nnc(SCC(=O)Nc3ccc(C(=O)O)cc3)s2)c1,-2.89% (inactive),–
Oc1ccc(/C=N/Nc2nc(-c3ccccc3F)nc3ccccc23)c(O)c1,–,14.6 µM (active)
O=C(CN1CCN(c2cccc(Cl)c2)CC1)Nc1ccc(S(=O)(=O)N2CCOCC2)cc1,–,18.3 µM (active)

Structure (SMILES),"activity change, negative = inhibition",Potency
C=CCC[C@H](Cc1ccc(F)cc1)C(=O)OC[C@@H](NC(=O)[C@@H](CC=C)CC(=O)N[C@H](CO)Cc1ccccc1)C(C)(C)C,0% (inactive),–
Cc1ccc([C@@H]2CC=C(C(=O)O)[C@H](c3cccc(Cl)c3)N2S(=O)(=O)c2ccc(C)cc2)cc1,10.9% (inactive),–
Cc1ccc(-c2cc(C(=O)Nc3nn[nH]n3)c3ccccc3n2)c(C)c1,14.1% (inactive),–
NC(=O)c1ccc(NC(=O)COC(=O)c2c3c(nc4ccccc24)/C(=C\c2ccc4c(c2)OCO4)CCC3)cc1,–,20.6 µM (active)
CC12CCC(C(=O)N3CCN(c4ncccn4)CC3)(c3nc4ccccc4nc31)C2(C)C (configuration not stated),–,4.11 µM (active)
O=C(Nc1cc(Cl)cc(Cl)c1)C(NCCCO)c1ccccc1 (configuration not stated),-4% (inactive),–
CC1CCCCC12NC(=O)N(CC(=O)OCc1c(F)cccc1Cl)C2=O (configuration not stated),-1.13% (inactive),–
CCOc1ccc(C(=O)Nc2ccc(S(=O)(=O)Nc3cc(C)on3)cc2)cc1,8.23% (inactive),–
COc1ccccc1C(=O)Nc1ccc(NC(=O)c2ccco2)c(C)c1,5.61% (inactive),–
CN(c1ccccc1)S(=O)(=O)c1ccc(Cl)c(C(=O)OCC(=O)NCc2ccco2)c1,10.8% (inactive),–
Cc1ccc(Oc2ccc(N)cc2)cc1,18.9% (inactive),–
CCOc1ccc(NC(=O)COc2ccc(C(=O)N3CCC(C(N)=O)CC3)cc2OC)cc1,0.553% (inactive),–
C=CC(COCc1ccccc1)N(CC(=O)OC)S(=O)(=O)c1cc(Br)ccc1OC (configuration not stated),-2.49% (inactive),–
Cc1sc2ncnc(N3CCC(C(=O)Nc4ccc(F)cc4Cl)CC3)c2c1C,–,20.6 µM (active)
Cn1c(=O)c2c(nc(N/N=C/c3cccs3)n2Cc2ccc(Br)cc2)n(C)c1=O,–,20.6 µM (active)
COc1ccc(COC(=O)NC(C(=O)O)c2ccccc2)cc1 (configuration not stated),0.779% (inactive),–
CC1CCCCC1NCC(=O)Nc1ccccc1C(=O)Nc1ccccc1 (configuration not stated),-2.06% (inactive),–
CC(=O)N1CCN(c2ccccc2NC(=S)NC(=O)c2cc3ccccc3o2)CC1,-7.26% (inactive),–
Cc1ccccc1-c1n[nH]c(=S)n1C,5.07% (inactive),–
O=C(Nc1nnc(-c2ccco2)o1)c1ccc(S(=O)(=O)N2CCOCC2)cc1,-19.6% (inactive),–
O=C(CCCN1C(=O)c2cccc3cccc(c23)C1=O)N1CCN(Cc2ccc3c(c2)OCO3)CC1,–,2.31 µM (active)
CC(=O)Nc1ccc(S(=O)(=O)NC(C)C(=O)OCCOc2ccc(F)cc2)cc1 (configuration not stated),7.42% (inactive),–
Cn1ccsc1=NC(=O)c1cc(S(=O)(=O)N2CCOCC2)ccc1Cl,10.7% (inactive),–

Structure (SMILES),"activity change, negative = inhibition",Potency
Cc1ccc(S(=O)(=O)N2CCOCC2)cc1NC(=O)CSc1nnc(N)s1,-8.75% (inactive),–
CCOC(=O)C1CCCN(C(=O)c2ccc(C)c(S(=O)(=O)N3CCCCC3)c2)C1 (configuration not stated),-20.4% (inactive),–
Cc1ccc(S(=O)(=O)N(C)CC(=O)NCCc2c[nH]c3ccccc23)cc1,–,14.6 µM (active)
CC(C)N(C(=O)CN1CCN(S(=O)(=O)c2ccc(Br)s2)CC1)C(C)C,-6.18% (inactive),–
O=C(c1cn(-c2ccccc2)nc1-c1cc2ccccc2oc1=O)N1CCOCC1,–,7.3 µM (active)
Cc1ccc(NC(=O)C2CCN(S(=O)(=O)c3ccc4c(c3)NC(=O)CO4)CC2)cc1C,-9.24% (inactive),–
O=C(Cc1cc(=O)[nH][nH]1)N/N=C/c1ccccc1[N+](=O)[O-],19.7% (inactive),–
CCOCCCN(C)C1CCN(C(=O)c2oc3ccccc3c2NC(=O)COc2cccc(C)c2)CC1,-22.3% (inactive),–
CCOC(=O)CSc1nc2ccc(C)cc2n2cnnc12,6.26% (inactive),–
COc1cc(C(=O)NCc2ccc(-n3cccc3)cc2)cc(OC)c1OC,14.2% (inactive),–
COc1ccc(CNC(=O)C(C)n2nc(C)c3c(C)n(-c4ccccc4)nc3c2=O)c(OC)c1 (configuration not stated),-14.9% (inactive),–
O=C(CN1C(=O)NC2(CCCCCCC2)C1=O)NCc1ccc(F)cc1,-2.29% (inactive),–
Cc1ccc(NC(=O)COC(=O)C2CC2)cc1S(=O)(=O)N1CCOCC1,10.1% (inactive),–
C=CCOC(=O)C1=C(C)NC(C)=C(C(=O)OCC=C)C1c1cccs1,-9.34% (inactive),–
CN(C)CCCN(C(=O)c1ccc(S(=O)(=O)N2CCCc3ccccc32)cc1)c1nc2ccc(F)cc2s1,0% (inactive),–
COc1ccc(CNC(=O)COC(=O)C(CCSC)N2C(=O)c3ccccc3C2=O)cc1 (configuration not stated),0% (inactive),–
CCOc1ccccc1NC(=O)c1cc(S(=O)(=O)N2CCC3(CC2)OCCO3)ccc1F,-3.11% (inactive),–
CCCCCN(C(=O)CCC(=O)OCCOc1ccc(OC)cc1)c1c(N)n(CCCC)c(=O)[nH]c1=O,-22.2% (inactive),–
O=C(CCl)Nc1cccc(CP(=O)(c2ccccc2)c2ccccc2)c1,–,14.6 µM (active)
CCCSc1nc2c(c(=O)[nH]c(=O)n2C)n1CCc1ccccc1,-5.55% (inactive),–
CC(Sc1nn(-c2ccc(Cl)cc2)c(=S)s1)C(=O)NCC1CCCO1 (configuration not stated),-2.87% (inactive),–
CCOc1ccc(CC(=O)NC2CCN(Cc3ccccc3)CC2)cc1,-9.53% (inactive),–
Cc1cccc(NC(=O)CSc2nc3[nH]ncc3c(=O)[nH]2)c1,13% (inactive),–

Structure (SMILES),"activity change, negative = inhibition",Potency
CCN(CC)S(=O)(=O)c1ccc(CNC(=O)CN2C(=O)NC3(CCc4ccccc43)C2=O)cc1 (configuration not stated),3.44% (inactive),–
CCC(CO)Oc1cc(NC(=O)c2cccc3ccccc23)c2ncn(C(C)C)c2c1 (configuration not stated),–,14.6 µM (active)
O=C(/C=C/c1ccccc1)c1ccccc1O,24.6% (inactive),–
Cc1c(NC(=O)C(C)OC(=O)c2ccccc2O)c(=O)n(-c2ccccc2)n1C (configuration not stated),22.8% (inactive),–
CC(C)(C)c1ccc(NC(=O)NCc2ccco2)cc1,29.5% (inactive),–
COc1cc(CN2CCCC(C(=O)c3ccc(SC)cc3)C2)cc(Cl)c1O (configuration not stated),-21% (inactive),–
Cc1cc(C)c(OCC(=O)N(Cc2cccs2)C2CCS(=O)(=O)C2)c(C)c1 (configuration not stated),-4.24% (inactive),–
CN1CCN(C(c2cc3cc4c(cc3[nH]c2=O)OCCO4)c2nnnn2C2CCCC2)CC1 (configuration not stated),0.478% (inactive),–
CC[C@]12c3[nH]c4ccc(Cl)cc4c3CCN1C(=O)[C@@H](CC(=O)NCCCOC)C[C@@H]2C(=O)N1CCN(C(=O)c2ccco2)CC1,0.426% (inactive),–
CC(C)(C)c1ccc(Oc2ccc(N)cc2)cc1,–,7.31 µM (active)
CCS(=O)(=O)NCCc1ccc(OC)c(OC)c1,-10.4% (inactive),–
COc1ccccc1N1CCN(C(=O)c2cc3c(-c4ccc(Cl)cc4)nn(C)c3s2)CC1,–,11.6 µM (active)
O=S(=O)(Nc1cccc(-n2cnnn2)c1)c1cnc(Cl)c(Cl)c1,1.57% (inactive),–
COc1ccc(C(=O)NCC(=O)N/N=C/c2ccc([N+](=O)[O-])s2)cc1OC,–,8.2 µM (active)
CCCCOc1ccc(C(=O)NN2CCN(C)CC2)cc1,17.4% (inactive),–
COc1ccc(NC(=O)CN(C)C(=O)c2ccc(COc3ccccc3)o2)cc1,14.6% (inactive),–
OC(COc1ccc(F)cc1Cl)CN1CCc2ccccc2C1 (configuration not stated),1.72% (inactive),–
COc1ccc(NC(=O)CN(C)C(=O)c2cc(C3CC3)nn2-c2ccccc2)cc1,-18.5% (inactive),–
CCCCn1c(N)c(N(CCOC)C(=O)c2oc3ccc(OC)cc3c2C)c(=O)[nH]c1=O,12.6% (inactive),–
CC[C@]12c3[nH]c4cc(CCC(=O)N(C)C)ccc4c3CCN1C(=O)[C@@H](CC(=O)NCCCn1ccnc1)C[C@@H]2C(=O)N1CCN(C(=O)C2CC2)CC1,20.4% (inactive),–
CCOc1cccc(/C=N/NC(=S)NCCN2CCOCC2)c1O,–,13 µM (active)
COc1ccc(-c2oc(/N=C/N3CCCC3)c(C#N)c2-c2ccc(OC)cc2)cc1,-13.4% (inactive),–
Cc1ccc(OCC(=O)N/N=C\c2ccco2)c(C)c1,20.9% (inactive),–
